Among the data in paper PMC7862700, “An all-to-all approach to the identification of sequence-specific readers for epigenetic DNA modifications on cytosine” are binding signal values, retold here.

What all share (experiment): DAPPL (digital affinity profiling via proximity ligation, sequencing); 10 mM Tris-HCl pH 7.5, 50 mM NaCl, 1 mM DTT, 4% glycerol, room temperature, 30 min; GST-TFs on glutathione beads, 16-mer random dsDNA library, 0.1% formaldehyde crosslink after washing; high values mean tight binding
One assay has as its target T1, FLI1 (Homo sapiens, UniProt Q01543 1-452).
T1 sequence: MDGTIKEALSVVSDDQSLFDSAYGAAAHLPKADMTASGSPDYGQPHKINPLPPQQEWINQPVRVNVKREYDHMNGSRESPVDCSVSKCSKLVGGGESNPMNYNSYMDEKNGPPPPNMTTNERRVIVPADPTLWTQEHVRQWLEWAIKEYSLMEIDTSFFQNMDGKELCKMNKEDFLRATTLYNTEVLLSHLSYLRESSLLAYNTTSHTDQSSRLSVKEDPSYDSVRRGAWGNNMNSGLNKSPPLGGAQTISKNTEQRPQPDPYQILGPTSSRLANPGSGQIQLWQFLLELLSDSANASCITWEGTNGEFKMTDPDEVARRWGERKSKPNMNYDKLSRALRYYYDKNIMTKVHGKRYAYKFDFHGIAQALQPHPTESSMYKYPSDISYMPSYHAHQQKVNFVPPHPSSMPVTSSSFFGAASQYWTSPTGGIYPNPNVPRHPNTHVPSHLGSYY
The note with it: protein: recombinant; tags: N-terminal GST; dsDNA, one strand shown. In outline: (§1)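 Binding signal is defined as a hexamer's read frequency for one factor over its frequency for the tag-only sample. To obtain reads, GST-fused human transcription factors were expressed in yeast, captured on glutathione beads, barcoded with DNA and pooled with that sample. Pools met 200 nmole of a 16-mer random double-stranded DNA library in Tris/NaCl/DTT/glycerol buffer for 30 min at room temperature before washing, 0.1% formaldehyde crosslinking, proximity ligation (BsaI/T4 ligase, 1 h, 37 °C), PCR and Illumina NextSeq500 sequencing.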

A further assay has as its target T2, GABPA (Homo sapiens, UniProt Q06546 1-454).
T2 sequence: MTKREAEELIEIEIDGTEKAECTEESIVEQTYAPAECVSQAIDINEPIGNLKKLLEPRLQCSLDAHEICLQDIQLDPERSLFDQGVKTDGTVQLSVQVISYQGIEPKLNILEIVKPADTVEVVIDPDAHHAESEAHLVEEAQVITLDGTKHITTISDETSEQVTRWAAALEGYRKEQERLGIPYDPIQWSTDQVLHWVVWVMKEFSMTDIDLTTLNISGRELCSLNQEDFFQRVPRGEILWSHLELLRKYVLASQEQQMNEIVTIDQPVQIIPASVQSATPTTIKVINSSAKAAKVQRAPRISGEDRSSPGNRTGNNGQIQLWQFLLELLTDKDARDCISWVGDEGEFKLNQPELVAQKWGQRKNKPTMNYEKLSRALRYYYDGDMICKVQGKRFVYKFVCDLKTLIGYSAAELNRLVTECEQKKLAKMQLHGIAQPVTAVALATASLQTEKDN
The settings on record: protein: recombinant; tags: N-terminal GST; dsDNA, one strand shown. In outline:
as §1

Another assay has as its target T3, ERG (Homo sapiens, UniProt P11308 1-479).
T3 sequence: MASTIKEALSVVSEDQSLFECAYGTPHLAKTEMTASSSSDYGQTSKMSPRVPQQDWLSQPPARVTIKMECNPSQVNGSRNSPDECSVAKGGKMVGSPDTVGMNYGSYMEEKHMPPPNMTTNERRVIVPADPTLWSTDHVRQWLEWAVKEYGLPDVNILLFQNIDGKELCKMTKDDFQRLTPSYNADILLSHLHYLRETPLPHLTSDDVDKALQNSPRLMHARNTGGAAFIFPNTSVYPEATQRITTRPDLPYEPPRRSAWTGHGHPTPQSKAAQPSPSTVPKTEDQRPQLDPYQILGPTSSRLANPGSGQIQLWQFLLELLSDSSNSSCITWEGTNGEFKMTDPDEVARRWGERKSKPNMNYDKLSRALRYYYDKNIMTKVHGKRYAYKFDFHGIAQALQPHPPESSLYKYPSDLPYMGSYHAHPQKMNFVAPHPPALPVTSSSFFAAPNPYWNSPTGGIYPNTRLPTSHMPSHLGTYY
The settings on record: protein: recombinant; tags: N-terminal GST; dsDNA, one strand shown. In outline: as §1

The target in a further assay is ELF1 (Homo sapiens, UniProt P32519 1-619). The note with it: protein: recombinant; tags: N-terminal GST; dsDNA, one strand shown. An outline of the steps:
as §1

The target of the next assay is T4, EHF (Homo sapiens, UniProt Q9NZC4 1-300).
T4 sequence: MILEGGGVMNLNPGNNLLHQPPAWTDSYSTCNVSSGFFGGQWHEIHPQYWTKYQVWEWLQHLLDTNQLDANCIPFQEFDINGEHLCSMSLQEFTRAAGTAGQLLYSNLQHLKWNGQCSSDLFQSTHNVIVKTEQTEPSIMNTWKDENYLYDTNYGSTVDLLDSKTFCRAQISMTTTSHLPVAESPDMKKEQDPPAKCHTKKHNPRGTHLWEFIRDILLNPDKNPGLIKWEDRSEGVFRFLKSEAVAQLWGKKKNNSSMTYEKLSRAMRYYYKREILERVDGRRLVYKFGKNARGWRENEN
The settings on record: protein: recombinant; tags: N-terminal GST; dsDNA, one strand shown. In outline:
as §1

The target of a further assay is SPI1 (Homo sapiens, UniProt P17947 1-270). The note with it: protein: recombinant; tags: N-terminal GST; dsDNA, one strand shown. In outline:
as §1

Another assay concerns the target T5, ELK3 (Homo sapiens, UniProt P41970 1-407).
T5 sequence: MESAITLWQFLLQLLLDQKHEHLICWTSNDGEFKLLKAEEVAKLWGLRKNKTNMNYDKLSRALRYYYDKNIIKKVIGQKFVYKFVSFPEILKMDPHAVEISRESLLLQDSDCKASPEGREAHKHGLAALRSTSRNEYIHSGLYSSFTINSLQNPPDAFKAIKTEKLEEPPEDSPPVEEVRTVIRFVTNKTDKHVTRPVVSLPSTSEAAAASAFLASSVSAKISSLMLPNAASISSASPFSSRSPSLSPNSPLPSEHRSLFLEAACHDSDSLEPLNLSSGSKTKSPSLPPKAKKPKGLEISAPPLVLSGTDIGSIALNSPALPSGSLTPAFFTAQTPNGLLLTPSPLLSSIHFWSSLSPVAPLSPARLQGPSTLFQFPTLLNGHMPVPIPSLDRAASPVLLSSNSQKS
The settings on record: protein: recombinant; tags: N-terminal GST; dsDNA, one strand shown. An outline of the steps: as §1

The target in the next assay is ETV5 (Homo sapiens, UniProt P41161 1-510). The note with it: protein: recombinant; tags: N-terminal GST; dsDNA, one strand shown. An outline of the steps: as §1
Sequence of ETV5 (P41161 whole entry): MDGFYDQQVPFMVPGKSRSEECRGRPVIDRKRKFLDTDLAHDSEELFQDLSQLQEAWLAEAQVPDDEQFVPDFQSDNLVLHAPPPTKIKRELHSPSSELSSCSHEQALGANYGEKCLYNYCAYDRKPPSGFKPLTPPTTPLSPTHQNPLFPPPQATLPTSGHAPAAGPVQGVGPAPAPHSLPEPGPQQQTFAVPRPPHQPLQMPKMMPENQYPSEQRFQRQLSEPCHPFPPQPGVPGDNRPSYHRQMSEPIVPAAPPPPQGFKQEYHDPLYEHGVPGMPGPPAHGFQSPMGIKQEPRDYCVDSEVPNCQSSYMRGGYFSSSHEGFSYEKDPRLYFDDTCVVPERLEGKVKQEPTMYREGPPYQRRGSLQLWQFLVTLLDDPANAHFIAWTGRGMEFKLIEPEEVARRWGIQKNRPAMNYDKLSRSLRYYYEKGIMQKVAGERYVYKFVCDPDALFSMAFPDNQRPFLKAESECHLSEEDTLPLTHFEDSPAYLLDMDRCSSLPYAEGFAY
In a further assay the target is HSF1 (Homo sapiens, UniProt Q00613 1-529). The note with it: protein: recombinant; tags: N-terminal GST; chain copies: 3; dsDNA, one strand shown. An outline of the steps: as §1
Sequence of HSF1 (Q00613 whole entry): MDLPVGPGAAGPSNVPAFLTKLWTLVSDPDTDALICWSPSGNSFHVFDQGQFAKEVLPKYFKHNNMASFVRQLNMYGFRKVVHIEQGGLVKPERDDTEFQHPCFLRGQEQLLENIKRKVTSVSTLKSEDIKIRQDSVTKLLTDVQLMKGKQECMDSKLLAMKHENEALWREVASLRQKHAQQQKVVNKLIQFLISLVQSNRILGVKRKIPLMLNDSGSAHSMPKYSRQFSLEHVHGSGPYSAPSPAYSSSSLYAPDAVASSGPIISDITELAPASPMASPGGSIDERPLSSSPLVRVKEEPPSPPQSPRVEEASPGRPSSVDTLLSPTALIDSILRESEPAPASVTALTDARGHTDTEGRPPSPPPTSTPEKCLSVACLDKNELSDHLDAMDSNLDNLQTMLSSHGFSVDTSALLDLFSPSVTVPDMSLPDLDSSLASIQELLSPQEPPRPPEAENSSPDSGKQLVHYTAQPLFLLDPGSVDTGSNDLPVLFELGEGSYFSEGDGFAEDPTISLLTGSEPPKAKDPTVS
The target in a further assay is T6, SPIC (Homo sapiens, UniProt Q8N5J4 1-248).
T6 sequence: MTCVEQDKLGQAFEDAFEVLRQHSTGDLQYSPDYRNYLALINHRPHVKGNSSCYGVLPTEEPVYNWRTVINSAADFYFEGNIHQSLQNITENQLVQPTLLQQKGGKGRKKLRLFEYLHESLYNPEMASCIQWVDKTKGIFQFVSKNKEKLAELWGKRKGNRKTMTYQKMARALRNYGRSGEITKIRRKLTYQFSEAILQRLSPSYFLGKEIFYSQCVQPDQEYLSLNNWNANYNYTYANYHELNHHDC
The settings on record: protein: recombinant; tags: N-terminal GST; dsDNA, one strand shown. In outline: as §1

Another assay concerns the target T7, ETV2 (Homo sapiens, UniProt O00321 1-342).
T7 sequence: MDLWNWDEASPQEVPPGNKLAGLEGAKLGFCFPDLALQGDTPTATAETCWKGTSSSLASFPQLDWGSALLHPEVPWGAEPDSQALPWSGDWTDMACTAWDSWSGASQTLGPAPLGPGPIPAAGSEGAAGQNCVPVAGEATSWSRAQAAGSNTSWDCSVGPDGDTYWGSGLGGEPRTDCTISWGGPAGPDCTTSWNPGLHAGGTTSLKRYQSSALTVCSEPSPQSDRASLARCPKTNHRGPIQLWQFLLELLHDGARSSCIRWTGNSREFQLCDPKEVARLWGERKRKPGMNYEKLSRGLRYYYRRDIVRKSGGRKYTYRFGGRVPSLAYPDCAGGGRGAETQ
The note with it: protein: recombinant; tags: N-terminal GST; dsDNA, one strand shown. An outline of the steps:
as §1

The target of a further assay is T8, ELF3 (Homo sapiens, UniProt P78545 1-371).
T8 sequence: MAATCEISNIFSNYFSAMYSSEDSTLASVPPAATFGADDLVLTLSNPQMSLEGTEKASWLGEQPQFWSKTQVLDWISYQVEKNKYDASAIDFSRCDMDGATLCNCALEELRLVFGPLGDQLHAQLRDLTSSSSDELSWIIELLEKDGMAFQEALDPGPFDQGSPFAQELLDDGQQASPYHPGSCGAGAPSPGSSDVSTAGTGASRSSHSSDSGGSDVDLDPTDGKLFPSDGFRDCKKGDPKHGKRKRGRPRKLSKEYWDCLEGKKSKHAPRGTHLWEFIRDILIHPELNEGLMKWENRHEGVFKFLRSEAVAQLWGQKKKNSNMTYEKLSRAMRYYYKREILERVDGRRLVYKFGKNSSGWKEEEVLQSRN
The settings on record: protein: recombinant; tags: N-terminal GST; dsDNA, one strand shown. In outline:
as §1

In a further assay the target is CRX (Homo sapiens, UniProt O43186 1-299). The note with it: protein: recombinant; tags: N-terminal GST; dsDNA, one strand shown. An outline of the steps: as §1
Sequence of CRX (O43186 whole entry): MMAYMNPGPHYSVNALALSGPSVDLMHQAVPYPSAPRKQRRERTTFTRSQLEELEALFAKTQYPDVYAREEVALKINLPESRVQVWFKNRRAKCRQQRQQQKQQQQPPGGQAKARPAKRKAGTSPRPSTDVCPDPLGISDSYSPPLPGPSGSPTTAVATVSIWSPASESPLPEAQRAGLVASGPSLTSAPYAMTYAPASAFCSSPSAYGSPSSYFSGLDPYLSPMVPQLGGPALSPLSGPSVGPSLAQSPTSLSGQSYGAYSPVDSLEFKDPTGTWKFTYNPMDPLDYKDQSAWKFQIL
A further assay addresses ETV1 (Homo sapiens, UniProt P50549 1-477). The note with it: protein: recombinant; tags: N-terminal GST; dsDNA, one strand shown. An outline of the steps: as §1

Sequence of ELF1 (P32519 whole entry): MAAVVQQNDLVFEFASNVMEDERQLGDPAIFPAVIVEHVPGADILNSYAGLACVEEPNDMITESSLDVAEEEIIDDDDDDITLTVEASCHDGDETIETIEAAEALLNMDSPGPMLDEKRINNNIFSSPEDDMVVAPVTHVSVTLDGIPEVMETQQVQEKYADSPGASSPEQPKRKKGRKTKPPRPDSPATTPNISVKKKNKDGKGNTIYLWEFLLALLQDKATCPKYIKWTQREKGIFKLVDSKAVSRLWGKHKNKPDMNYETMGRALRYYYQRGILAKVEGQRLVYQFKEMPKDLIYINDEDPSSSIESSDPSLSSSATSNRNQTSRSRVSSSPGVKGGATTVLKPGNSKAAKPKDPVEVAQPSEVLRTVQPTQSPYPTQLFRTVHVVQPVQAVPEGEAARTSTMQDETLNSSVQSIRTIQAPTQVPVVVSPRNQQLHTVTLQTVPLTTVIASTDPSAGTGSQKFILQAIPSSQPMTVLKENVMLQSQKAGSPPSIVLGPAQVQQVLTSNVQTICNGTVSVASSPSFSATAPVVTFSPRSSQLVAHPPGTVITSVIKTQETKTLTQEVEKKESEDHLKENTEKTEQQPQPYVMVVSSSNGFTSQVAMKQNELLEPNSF
Sequence of ETV1 (P50549 whole entry): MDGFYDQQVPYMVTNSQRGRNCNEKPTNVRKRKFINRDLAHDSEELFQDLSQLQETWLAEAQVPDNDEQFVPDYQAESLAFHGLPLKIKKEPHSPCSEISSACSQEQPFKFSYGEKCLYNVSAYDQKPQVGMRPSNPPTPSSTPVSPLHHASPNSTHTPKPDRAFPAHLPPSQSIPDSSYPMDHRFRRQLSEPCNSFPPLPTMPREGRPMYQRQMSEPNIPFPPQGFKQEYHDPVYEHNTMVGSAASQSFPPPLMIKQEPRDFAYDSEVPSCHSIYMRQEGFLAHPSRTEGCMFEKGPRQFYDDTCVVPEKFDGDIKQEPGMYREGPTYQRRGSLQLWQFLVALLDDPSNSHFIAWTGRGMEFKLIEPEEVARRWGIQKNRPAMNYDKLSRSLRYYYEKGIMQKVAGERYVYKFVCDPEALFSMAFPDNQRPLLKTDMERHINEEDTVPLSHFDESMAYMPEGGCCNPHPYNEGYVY

For the sequence TAAGCG, the binding signal with FLI1 was 1.05 fold enrichment (6-mer frequency, TF over GST control); in the assay with GABPA, 1.01 fold enrichment (6-mer frequency, TF over GST control); with ERG, 1.02 fold enrichment (6-mer frequency, TF over GST control); with ELF1, 1.02 fold enrichment (6-mer frequency, TF over GST control); in the assay with EHF, 1.02 fold enrichment (6-mer frequency, TF over GST control); with SPI1 it was 1.03 fold enrichment (6-mer frequency, TF over GST control). Besides, the binding signal with ELK3 is 1.01 fold enrichment (6-mer frequency, TF over GST control); with ETV5, 1.02 fold enrichment (6-mer frequency, TF over GST control); with HSF1, 1.34 fold enrichment (6-mer frequency, TF over GST control); with SPIC, 1.04 fold enrichment (6-mer frequency, TF over GST control); with ETV2, 1.05 fold enrichment (6-mer frequency, TF over GST control); in the assay with ELF3, 1.19 fold enrichment (6-mer frequency, TF over GST control). Further, the binding signal with CRX is 1.86 fold enrichment (6-mer frequency, TF over GST control); with ETV1 it was 1 fold enrichment (6-mer frequency, TF over GST control).
